Assay outcomes: PubChem BioAssay, National Center for Advancing Translational Sciences (NCATS)
ELG1 repair inh – inhibitors of ELG1-dependent DNA repair in HEK293T cells; HEK293T ELG1-luciferase reporter, luminescence, 16 h; DNA damage induced by 5-fluorouridine; Potency, µM (titrated, usually from 46.1 µM), most hits filed as inhibitors; 330,000 tested, 2.3% active; further: nearly all actives have a fitted effect of over 55% in size
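Cells (2,000 per well) received 5-fluorouridine plus test compound or DMSO and were incubated 16 hr at 37 °C, 5% CO2. Luciferase activity was read by luminescence 30 min after ONE-Glo addition; signal suppression marked inhibition of damage-induced ELG1 function.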
DT40 TDP1 CPT – DT40-hTDP1 cell growth loss with CPT | chicken DT40 Tdp1-/-;hTDP1 cells + 20 nM CPT, ATP luminescence, 48 h | Potency, µM (titrated, usually from 46.2 µM), most hits filed as inhibitors | 420,000 tested, 12% active; further: nearly all actives have a fitted effect of over 55% in size
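Chicken DT40 Tdp1-/- cells stably complemented with human TDP1 were seeded at 400 cells/well in medium containing 20 nM camptothecin, exposed to pin-transferred compounds, and grown at 37 °C for at least 48 hr. Viability was read as ATP luminescence.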
RORg inh – ROR gamma (mouse) transcription inhibition | P51450 | Drosophila S2 Gal4-RORgamma UAS-luciferase reporter, 20 h | Potency, µM (series often up to 53.6 µM), hits mostly inhibitors | 310,000 tested, 5.4% active | AID 2551; further: nearly all actives have a fitted effect of over 60% in size
Target sequence (P51450 whole entry, looked up, the tested form may be a part): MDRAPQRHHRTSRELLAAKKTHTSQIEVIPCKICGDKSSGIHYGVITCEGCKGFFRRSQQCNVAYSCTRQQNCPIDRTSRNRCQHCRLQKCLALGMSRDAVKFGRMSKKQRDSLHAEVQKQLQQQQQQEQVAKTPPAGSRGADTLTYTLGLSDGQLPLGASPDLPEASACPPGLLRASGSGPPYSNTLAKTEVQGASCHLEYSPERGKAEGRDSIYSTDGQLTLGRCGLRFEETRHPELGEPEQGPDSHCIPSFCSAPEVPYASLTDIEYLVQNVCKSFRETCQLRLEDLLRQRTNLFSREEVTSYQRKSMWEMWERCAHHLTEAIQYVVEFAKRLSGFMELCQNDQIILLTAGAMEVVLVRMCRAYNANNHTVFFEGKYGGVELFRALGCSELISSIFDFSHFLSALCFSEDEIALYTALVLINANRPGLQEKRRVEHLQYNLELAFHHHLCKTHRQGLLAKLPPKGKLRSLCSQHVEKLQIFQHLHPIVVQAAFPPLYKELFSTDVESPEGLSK
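Stably transfected Drosophila Schneider cells are the test system, with ROR gamma fused to Gal4 and luciferase under UAS control; luminescence is read after 20 hr of 700 uM copper sulfate induction at ambient temperature.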
Gal4-VP16 FLuc – counter-screen for ROR gamma inhibitors: Gal4-VP16 reporter. Drosophila S2 Gal4-VP16 UAS-luciferase, luminescence, 20 h. Potency, µM (titrated, usually from 53.6 µM), actives largely listed as inhibitors. 310,000 tested, 3.5% active. AID 2546;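 further: Gal4-VP16 expression switched on by copper sulfate through the metallothionein promoter; nearly all actives have a fitted effect of over 50% in size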
TDP1 cell noCPT – qHTS for Inhibitors of human tyrosyl-DNA phosphodiesterase 1 (TDP1): qHTS in cells in absence of CPT; AID 686978, 2013; Potency, µM (doses to about 46.2 µM), usual class: inhibitors; 420,000 tested, 15% active; DT40 Tdp1-/- hTDP1 cells, no CPT, ATP luminescence, 48 h; further: nearly all actives have a fitted effect of over 55% in size
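Cells were dispensed at 400 per well, compounds added by pin tool, plates incubated ≥48 hr at 37 °C, then CellTiter-Glo added for 30 min at room temperature before luminescence reading. Line: DT40 Tdp1-/- complemented with hTDP1; camptothecin omitted.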
ALOX12 inh – ALOX12 (human) lipoxygenase inhibition; purified 12hLO, xylenol orange hydroperoxide absorbance; Potency, µM (highest dose often 108 µM), usual class: inhibitors; 580,000 tested, 1.1% active
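Purified human 12hLO (150 nM final) in 25 mM Hepes, 0.01% Triton X-100, pH 7.0 was preincubated 15 min at room temperature with compound. Then 40 uM arachidonic acid was added, 30 min. Hydroperoxide was read by Fe-XO absorbance ratio 573/405 nm.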
Of the large screens only hits and unclear results are named; the others gave an inactive call. The list is not random: actives were taken first. Their share in the collection is about 15%. The call rests on the fitted dose curve; in most records, active means well fitted curve in the direction sought with a large enough effect; inconclusive means small, poorly fitted or top-dose-only effect, or another doubt; inactive means no such curve, though single readings can be large; an effect the other way counts as inactive or inconclusive.

O=C(CN1CCN(c2ccccc2)CC1)Nc1oc2ccccc2c(=O)c1-c1ccc(F)cc1	none (no result: ELG1 repair inh, DT40 TDP1 CPT, RORg inh, Gal4-VP16 FLuc, TDP1 cell noCPT)
COCCNc1nc2c(c(=O)n(C)c(=O)n2C)n1Cc1cccc(C)c1	ELG1 repair inh 21µM, DT40 TDP1 CPT 6.5µM, RORg inh inconclusive, Gal4-VP16 FLuc 10µM, TDP1 cell noCPT 7.3µM
Cn1cc(CN2CCCC(C(=O)c3cc(F)ccc3F)C2)c2ccccc21 (configuration not stated)	ELG1 repair inh inconclusive, DT40 TDP1 CPT inconclusive, TDP1 cell noCPT 16.4µM
COc1ccc2cc(C(=O)C3CCCN(C(=O)CCc4cnn(C)c4)C3)ccc2c1 (configuration not stated)	ELG1 repair inh inconclusive, DT40 TDP1 CPT inconclusive, RORg inh inconclusive, TDP1 cell noCPT inconclusive
CCCn1c(C(O)c2cc(OC)c(OC)c(OC)c2)nc2ccccc21 (configuration not stated)	DT40 TDP1 CPT inconclusive, RORg inh inconclusive, Gal4-VP16 FLuc inconclusive, TDP1 cell noCPT 21µM
CCOC(=O)c1c(C)oc2nc(C)nc(NCCCN3CCN(c4ccccc4OC)CC3)c12	DT40 TDP1 CPT inconclusive, TDP1 cell noCPT 23.1µM (no result: ELG1 repair inh, RORg inh, Gal4-VP16 FLuc)
COc1ccc(C(CC(=O)O)c2ccc3c(c2)OCO3)cc1 (configuration not stated)	none
COc1cccc(C(CNC(=O)c2ccc(Cl)c(S(=O)(=O)N3CCCC3)c2)N(C)C)c1 (configuration not stated)	ELG1 repair inh inconclusive, DT40 TDP1 CPT inconclusive, TDP1 cell noCPT 21µM (no result: RORg inh, Gal4-VP16 FLuc)
CCOC(=O)C1CCN(C(=O)c2sc3nc(-c4ccccc4)cn3c2C)CC1	ELG1 repair inh inconclusive, DT40 TDP1 CPT inconclusive, TDP1 cell noCPT 18.4µM
O=C(CNS(=O)(=O)c1ccc(Br)s1)NCC1COc2ccccc2O1 (configuration not stated)	DT40 TDP1 CPT inconclusive, Gal4-VP16 FLuc 13µM, TDP1 cell noCPT inconclusive
COc1cc(NC(=O)c2ccc(C)cc2)c(OC)cc1NC(=O)CN1CCCCC1	ELG1 repair inh inconclusive, DT40 TDP1 CPT 21µM, TDP1 cell noCPT 29µM
Cc1nonc1CC(=O)N1CCCC(CNS(=O)(=O)c2cccs2)C1 (configuration not stated)	none (no result: ELG1 repair inh, DT40 TDP1 CPT, RORg inh, Gal4-VP16 FLuc, TDP1 cell noCPT)
CN(C)CCCNC(=O)/C(=C\c1ccc(-c2ccc(Br)cc2)o1)NC(=O)c1ccccc1	DT40 TDP1 CPT 3.7µM, RORg inh inconclusive, Gal4-VP16 FLuc inconclusive, TDP1 cell noCPT 12µM
COc1ccc(-c2cc3c(=O)n(CC(=O)Nc4ccc(C(C)=O)cc4)ncn3n2)cc1	ELG1 repair inh inconclusive
COc1cc(C=C2Cc3ccccc3C2=O)cc(OC)c1OC	DT40 TDP1 CPT 16.4µM, TDP1 cell noCPT 8.2µM (no result: ELG1 repair inh, RORg inh, Gal4-VP16 FLuc)
COc1ccc(-c2cc3c(=O)n(CC(=O)Nc4cccc(Cl)c4)nc(C)n3n2)cc1	DT40 TDP1 CPT 15µM, TDP1 cell noCPT inconclusive
CCC1CN(C(=O)N2CCC(C(=O)NCCCc3ccccc3)CC2)c2cc(C)ccc2O1 (configuration not stated)	DT40 TDP1 CPT inconclusive, TDP1 cell noCPT 13µM (no result: ELG1 repair inh, RORg inh, Gal4-VP16 FLuc)
CC(C)c1ccc(C(N)=O)cc1	none (no result: ELG1 repair inh, DT40 TDP1 CPT, RORg inh, Gal4-VP16 FLuc, TDP1 cell noCPT)
CCOc1cc(C(=O)N(c2cc(C)cc(C)c2)C2C=CS(=O)(=O)C2)cc(OCC)c1OCC (configuration not stated)	none (no result: ELG1 repair inh, DT40 TDP1 CPT, RORg inh, Gal4-VP16 FLuc, TDP1 cell noCPT)
Oc1ccc(C[C@@H]2CNC(=S)N2CCc2cc(C(F)(F)F)cc(C(F)(F)F)c2)cc1	DT40 TDP1 CPT inconclusive, RORg inh inconclusive, Gal4-VP16 FLuc inconclusive, TDP1 cell noCPT inconclusive, ALOX12 inh inconclusive
Oc1ccc(C[C@H]2CNC(=S)N2CCc2cc(C(F)(F)F)cc(C(F)(F)F)c2)cc1	RORg inh 17.8µM, TDP1 cell noCPT inconclusive, ALOX12 inh inconclusive
CCCCn1nc(C(=O)Nc2cc(F)ccc2C)c2ccccc2c1=O	none (no result: ELG1 repair inh, DT40 TDP1 CPT, RORg inh, Gal4-VP16 FLuc, TDP1 cell noCPT)
Cn1cccc1/C=N/NC(=O)Cc1cccc2ccccc12	ELG1 repair inh 13µM, DT40 TDP1 CPT inconclusive, RORg inh inconclusive, Gal4-VP16 FLuc 14µM, TDP1 cell noCPT 12µM
